According to PubChem BioAssay AID624173 (National Center for Advancing Translational Sciences (NCATS), 2012):
In all, about 410,000 compounds went through this assay and about 490 (0.12%) were called active. Where a call stands in place of a potency, no number is given. Roughly 1% stayed inconclusive and do not appear here. This is one part of a sample in which actives are shown more often than they occur. The call rests on the fitted dose curve; in most records, active means well fitted inhibition curve with a large enough effect; inconclusive means small, poorly fitted or top-dose-only effect; inactive means flat fitted curve, though single readings scatter.

target: pyruvate kinase (Trypanosoma brucei) (UniProt Q57TT1); test: qHTS of Trypanosoma Brucei Inhibitors; details: TbPYK enzyme, Kinase-Glo Plus ATP luminescence, 45 min; series mostly up to 76.8 µM; further: nearly all actives have a fitted effect of over 50% in size
Description: Members of the Trypanosomatidae family of parasitic protozoans cause a spectrum of diseases throughout the tropical and subtropical world. Sleeping sickness, caused by two subspecies of Trypanosoma brucei, is endemic to areas of sub-Saharan Africa, while Chagas' disease, a manifestation of Trypanosoma cruzi infection, is prevalent throughout Central and South America. In addition, many species of Leishmania are responsible for a range of cutaneous and visceral diseases, causing ulcers, destructive lesions and kalaazar, a lethal infection of the viscera. These diseases cause severe public health and economic burdens on populations that are often already caught in a tragic cycle of poverty, poor nutrition and disease. Collectively, parasites of the trypanosomatid family infect 30 million people worldwide (~500 million live in endemic areas), and account for ~130K deaths annually. Existing treatments have developed little in the past 50 years, and suffer from toxicity, poor efficacy and resistance; the goal of this project is to develop lead drugs that will be suitable for entry into pre-clinical trials.
Glycolysis in axenically cultured T. cruzi, representing the intracellular pathogenic stage, is also essential for these parasites. {Engel, 1987} This project aims to discover and optimize selective inhibitors of the glycolytic enzyme pyruvate kinase (PYK) from Trypanosoma brucei, the parasite that causes sleeping sickness. […] Trypanosomatid PYKs show significant differences from their human counterparts including only 47-50% sequence identity and different allosteric and activation properties.{Callens, 1992} To this end, a qHTS was done against the MLSMR to discover inhibitors.
NIH Molecular Libraries Probe Production Network [MLPCN]
NIH Chemical Genomics Center [NCGC]
PI Name: Malcolm Walkinshaw, University of Edinburgh
2 uL of TbPYK/substrate buffer (columns 1-3, 5-48) are dispensed into Greiner white solid bottom 1536-well assay plates; column 4 receives only TEA buffer as 0x TbPYK controls. Compounds are then transferred via Kalypsys pin tool equipped with 1536-pin array (10 nL slotted pins, V&P Scientific, San Diego, CA). Following addition of compound, 2 uL of ADP (130 uM final concentration, all columns) is added to initiate the reaction. The plates are then incubated at room temperature for 45 minutes. Kinase-Glo Plus reagent is added (3 uL) and plates incubated for 10 minutes, before being transferred to a ViewLux high-throughput CCD imager (PerkinElmer) wherein single end-point measurements of luminescence are acquired using a clear filter. All reagents are diluted in an assay buffer consisting of 50 mM TEA (pH 7.2), 100 mM KCl, 10 mM MgCl2, 0.05% BSA and 0.01% Tween-20.
All screening operations will be performed on a fully integrated robotic system (Kalypsys, San Diego, CA) containing one RX-130 and two RX-90 anthropomorphic robotic arms (Staeubli, Duncan, SC). Library plates will be screened starting from the lowest and proceeding to the highest concentration. Vehicle-only plates, with DMSO being pin-transferred to columns 5-48, will be inserted uniformly at the beginning and the end of each library in order to monitor and record any shifts in the background, which can be affected by reagent dispensers or loss in enzyme activity over time. Screening data will be corrected, normalized, and concentration-effect relationships will be derived by using publicly-available curve fitting algorithms developed in-house (http://ncgc.nih.gov/pub/openhts).
Potency means the concentration at half of the fitted maximal effect.

| SMILES | Potency |
| --- | --- |
| CCC(CCC(C)C1CCC2C3CC=C4CC(O)CC[C@@]4(C)C3CC[C@@]12C)C(C)C (stereo partly specified) | inactive |
| O=C(O)CCCCC(=O)O | inactive |
| O=C1NC(=O)N(c2ccccc2)C(=O)/C1=C/c1ccc([N+](=O)[O-])s1 | 17.8 µM (active) |
| COc1ccc(Cl)cc1NC(=O)CCn1c(=O)c2cccn2c2ccccc21 | inactive |
| c1ccc(CN2CC[C@@]3(CCCNC3)C2)cc1 | inactive |
| Oc1ccc(Cl)c2c1CCC2 | inactive |
| O=C(c1cc(C(F)(F)F)cc(C(F)(F)F)c1)N1CCC2(CCCN(c3ccccn3)C2)CC1 | inactive |
| CCOc1ccc(N2C(=O)Nc3ccccc3C2(O)C(=O)NCc2ccco2)cc1 (stereo unspecified) | inactive |
| COc1ccc(-c2nc3cnc(Oc4ccccc4)nc3n(Cc3cccs3)c2=O)cc1 | inactive |
| c1csc(CN2CC3(CCNCC3)C2)n1 | inactive |
| CCOC(=O)c1ccc(NC2=CC(c3ccc(OCC)cc3)N(c3ccc(C(=O)OCC)cc3)C2=O)cc1 (stereo unspecified) | inactive |
| COc1cc(OC)c(-n2cc(-c3ccc(Cl)cc3)[nH]c2=O)cc1Cl | inactive |
| O=C(c1cccc(F)c1)N1CCC2(CCCN(Cc3ccncc3)C2)CC1 | inactive |
| O=C(c1ccncc1)N1CCC2(CCCN(C(c3ccccc3)c3ccccc3)C2)CC1 | inactive |
| CC(=O)N1CCC2(CC1)CCN(c1ccncc1)CC2 | inactive |
| COC(=O)N1CCC[C@@]2(CCN(C(=O)NC(C)C)C2)C1 | inactive |
| COc1ccc(-c2cn(-c3ccc(C)cc3)c(=O)n2CC(=O)Nc2ccc(OC)c(OC)c2)cc1 | inactive |
| O=P1(N(CCCl)CCCl)NC(OO)CCO1 (stereo unspecified) | inactive |
| O=c1c(CCc2ccccc2)nc2cncnc2n1C1CC1 | inactive |
| O=C(Nc1cccc(F)c1)N1CC[C@@]2(CCCN(C(=O)Oc3ccccc3)C2)C1 | inactive |
| COCCn1c(=O)c(-c2cc(F)cc(F)c2)nc2cnc(N3CCNCC3)nc21 | inactive |
| COC(=O)N1CCC2(CCCN(Cc3ccccc3OC)C2)CC1 | inactive |
| Cc1cn([C@H]2CC(F)[C@@H](CO)O2)c(=O)[nH]c1=O (stereo partly specified) | inactive |

| SMILES | Potency |
| --- | --- |
| CCc1cc(-c2nnc(SCC(=O)NC3CC3)n2C)cs1 | inactive |
| CC(=O)CC(c1ccccc1)C1C(=O)Oc2ccccc2C1=O (stereo unspecified) | inactive |
| COc1ccc(-n2c(C)csc2=S)cc1 | inactive |
| CCNc1ncc2nc(CCc3ccccc3)c(=O)n(-c3ccc(OC)cc3)c2n1 | inactive |
| CC(=O)NC(=O)c1ccccc1O | inactive |
| O=C(c1cccc(F)c1)N1CCC2(CC1)CCN(c1ccccc1)CC2 | inactive |
| CC1(C)OC[C@@H](COC(=O)CCc2ccc(OC[C@@H](O)CNCCNC(=O)N3CCOCC3)cc2)O1 | inactive |
| COc1cccc(Cn2c(=O)c(-c3cc(F)cc(F)c3)nc3cnc(OC)nc32)c1 | inactive |
| COc1ccc(-n2c(=O)c(-c3cn(C)c4ccccc34)nc3cnc(OC)nc32)cc1 | inactive |
| CC(=O)OC1C([N+]2(C)CCCCC2)C[C@H]2C3CC[C@H]4C[C@H](OC(C)=O)C([N+]5(C)CCCCC5)CC4(C)C3CCC12C (stereo partly specified) | inactive |
| O=C(c1ccco1)N1CCC2(CC1)CN(c1ncccn1)C2 | inactive |
| COc1ccccc1CN1CC2(CCN(S(=O)(=O)c3ccccc3)CC2)C1 | inactive |
| CCOC(=O)C1CCCN(S(=O)(=O)c2cc(-c3cc(C)no3)ccc2OC)C1 (stereo unspecified) | inactive |
| CCCCCCCCCc1ccc(OCCOCCOCCOCCOCCOCCOCCOCCOCCO)cc1 | inactive |
| CS(=O)(=O)N1CCC2(CC1)CN(Cc1cc(C(F)(F)F)cc(C(F)(F)F)c1)C2 | inactive |
| O=C(Nc1cccc(F)c1)N1CCC2(CC1)CCN(S(=O)(=O)c1ccccc1)CC2 | inactive |
| COc1ccc(Oc2ncc3nc(-c4ccc(F)cc4)c(=O)n(C)c3n2)cc1 | inactive |
| COc1cc2c(cc1OC)[C@@H](Cc1cc(OC)c(OC)c(OC)c1)[N+](C)(CCCOC(=O)CC/C=C/CCC(=O)OCCC[N+]1(C)CCc3cc(OC)c(OC)cc3[C@H]1Cc1cc(OC)c(OC)c(OC)c1)CC2 (stereo partly specified) | inactive |
| C=C1C(=CC=C2CCC[C@]3(C)[C@@H]([C@H](C)C=C[C@H](C)C(C)C)CC[C@@H]23)C[C@@H](O)C[C@@H]1O | inactive |
| CC(=O)N1CCC2(CCCN(c3ncccn3)C2)CC1 | inactive |
| O=C(c1ccco1)N1CCC[C@@]2(CCN(c3ccccc3)C2)C1 | inactive |
| O=C(c1cc(C(F)(F)F)cc(C(F)(F)F)c1)N1CCC2(CC1)CN(c1ccncc1)C2 | inactive |
| S=c1[nH]nc(-c2ccc(Cl)cc2)n1CC1CCCO1 (stereo unspecified) | 10 µM (active) |
